Screens deposited in PubChem BioAssay by Broad Institute.
A selection: hits, their analogues and other compounds. The true share with any hit is near 2.1%.
YB-1 expression: YB-1 expression inhibition | U2OS, qRT-PCR YB-1 vs CDIP delta delta Cp, 16 h; stronger effect = higher value; zero = DMSO, each unit about twofold | delta delta Cp (YB-1 minus CDIP) (test concentration not listed) | 0.37% of 30,000 active | AID 434959;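 active means delta delta Cp rounded down to an integer at or above 3, about 3 SD of DMSO wells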;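 further: higher means less YB-1 transcript or more CDIP transcript relative to DMSO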
ROS inducer: raises reactive oxygen species in U2OS cancer cells | AID 624156 | 2% of 46,000 active | U2OS ROS induction, H2DCF-DA fluorescence | ROS induction (% of piperlongumine), % at 10 µM; in the data active means ROS induction above about 79%, passing the limit was not always enough; inconclusive means no clear call, values can overlap the other calls;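 further: 0% = DMSO vehicle median and 100% = reference compound median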
The depositor's hits bear a star; ? = inconclusive; . = no result given.

SMILES	YB-1 expression	ROS inducer
Cc1c(Cc2ccccc2)c(Cl)n2c(nc3ccccc32)c1C#N	.	163.7*
COc1ccc(C2=NN(C(=O)CSCc3ccco3)C(c3cccc(OC)c3OC)C2)cc1 (stereo unspecified)	.	68.8
C[C@@H]1CCCCO[C@H](CN(C)S(=O)(=O)c2ccccc2)[C@@H](C)CN([C@H](C)CO)C(=O)c2cc(NC(=O)Nc3ccc(C(F)(F)F)cc3)ccc2O1	0.0635	80.0*
COC(CNC(=O)Cn1ncc2c(=O)oc3ccccc3c21)OC	.	-11.3
COC(=O)c1cc2cc(O)c(-c3c(O)cc4cc(C(=O)OC)oc(=O)c4c3O)c(O)c2c(=O)o1	-0.402	-6.6
Cc1ccc(NC(=O)Cn2nc(C)c([N+](=O)[O-])c2C)cc1C	.	169.0*
CC(C)(C)c1ccc(C(=O)N2CCN(c3ccc([N+](=O)[O-])c(NCc4cccnc4)c3)CC2)cc1	.	106.5*
COc1ccc(S(=O)(=O)N(C)CC(=O)Nc2ccccc2Br)cc1Cl	.	111.8*
FC(F)(F)c1ccccc1Nc1nc(-c2cccnc2)cs1	.	0.0
C[C@@H]1CCCCO[C@H](CN(C)C(=O)Nc2cccc3ccccc23)[C@@H](C)CN([C@H](C)CO)C(=O)c2cc(NS(=O)(=O)c3ccccc3)ccc2O1	-0.234	55.8
COCCOC(=O)N1C(=O)[C@@]2(c3ccccc31)[C@H](C(=O)N1CCN(c3ncccn3)CC1)[C@H]1C(=O)O[C@H](c3ccccc3)[C@H](c3ccccc3)N1[C@@H]2c1ccccc1OCCO	-0.234	122.5*
Cc1cc(-c2ccccc2)nc2c1/C(=N\O)CC(C)(C)C2	-0.501	13.2
CCC1=NC(C(F)(F)F)(C(F)(F)F)C2=C(CC(C)(C)CC2=O)N1Cc1ccccc1	-0.909	120.4*
CC(=O)OCC(=O)[C@@]12OC3(CCCC3)O[C@@H]1CC1C3CCC4=CC(=O)C=C[C@]4(C)[C@@]3(F)[C@@H](O)C[C@@]12C (stereo partly specified)	-0.0579	129.5*
O=C(Nc1ccc(C(F)(F)F)cc1)c1cnc(N2CCN(c3ccccn3)CC2)c2ccccc12	.	95.9*
Cc1ccccc1-c1nc2cc(NC(=O)c3cccc(F)c3)ccc2o1	.	19.9
CCOc1ccc(C(NC(=O)c2ccco2)NC(=O)c2ccco2)cc1OC	.	-7.8
C[C@H](CO)N1C[C@H](C)[C@@H](CN(C)Cc2ccc3c(c2)OCO3)Oc2c(NC(=O)CCCCCC(=O)Nc3ccccc3N)cccc2C1=O	0.39	38.7
C=CCN1C(=O)C2(C(C#N)=C(N)Oc3c2c(=O)oc2ccccc32)c2ccccc21 (stereo unspecified)	-0.134	13.2
C=C1C(=O)O[C@H]2C1CCC(=C)[C@@H]1C[C@H](OC(=O)C=C(C)C)C(=C)[C@@H]12 (stereo partly specified)	-0.993	5.8
C=CCN1C(=O)/C(=C/c2cc(C)n(CCOC)c2C)C(=O)NC1=S	-0.0227	102.5*
O=C(CNC(=S)N(Cc1cccs1)C1CCCC1)NC1CCCc2ccccc21 (stereo unspecified)	.	6.1
CCc1ccccc1NC(=O)CSc1nc2ccccc2c(=O)n1-c1ccccc1Cl	.	6.7
COc1ccccc1-c1cc(C(F)F)n2ncc(C(=O)NCc3cccnc3)c2n1	.	115.9*
C[C@H](CO)N1C[C@H](C)[C@H](CN(C)Cc2ccc(C(=O)O)cc2)Oc2ccc(NC(=O)Cc3cn(C)c4ccccc34)cc2C1=O	0.245	-5.1
SMILES	YB-1 expression	ROS inducer
COc1ccc(NC(=O)N(C)C[C@@H]2Oc3ncc(-c4cccc(C(F)(F)F)c4)cc3C(=O)N([C@H](C)CO)C[C@@H]2C)cc1	-0.0146	32.4
Cc1ccc(C(C)C)c(OCC(=O)Nc2cc(-c3nc4ncccc4o3)ccc2Cl)c1	.	-5.0
C[C@@H]1CN([C@H](C)CO)C(=O)Cc2cc(NC(=O)Nc3ccc4c(c3)OCO4)ccc2O[C@@H]1CN(C)C	0.215	-2.0
Cc1nn(CC(=O)Nc2ccc(F)cc2)c(C)c1[N+](=O)[O-]	.	3.9
O=C(NCc1ccco1)c1cc([N+](=O)[O-])ccc1Sc1nc2ccccc2[nH]1	.	4.5
CCC(C)n1c(SCc2ccccc2Cl)nc2ccsc2c1=O (stereo unspecified)	.	-0.4
COc1ccc(S(=O)(=O)Nc2cccc3c2O[C@@H](CN(C)Cc2ccc(Oc4ccccc4)cc2)[C@H](C)CN([C@H](C)CO)C3=O)cc1	-0.814	19.5
O=C(c1ccco1)c1cn(CCOc2ccccc2Cl)c2ccccc12	.	18.1
CC1(c2ccccc2)CC(C)(C)N(C(=O)CSc2ncn[nH]2)c2ccccc21 (stereo unspecified)	.	-6.9
COc1cc(Cl)c(C)cc1NC(=O)CN(C)S(=O)(=O)c1ccc(Br)cc1	.	6.7
CC1=NN(c2ccc(S(N)(=O)=O)cc2)C(=O)/C1=C\C=C/c1ccccc1	.	31.3
C/C=C/[C@H](CCn1cc([C@H](O)c2ccccc2)nn1)[Si](C)(C)c1ccc(OC)cc1	0.0281	109.7*
CCc1ccc(-n2nc3ccc(NC(=O)c4ccccc4Br)cc3n2)cc1	.	11.9
Cc1ccc(/C=C/c2onc3c(=O)[nH]nc(C)c23)cc1	.	118.8*
COc1cc(-c2nnc(SCC(=O)c3ccc(Cl)cc3)n2-c2ccccc2)cc(OC)c1OC	.	-0.2
COc1ccc(-c2cc(C(F)F)n3ncc(C(=O)Nc4cccc(S(=O)(=O)N5CCOCC5)c4)c3n2)cc1	.	132.6*
O=C(/C=C/c1ccccc1)Nc1ccc(N2CCN(c3ccc(C(F)(F)F)cn3)CC2)nc1	.	-1.7
Cc1cc(C)nc(/N=C(/NC(=O)Cc2ccccc2)N2CCC(C(N)=O)CC2)n1	.	-9.7
CN(C)C(=O)[C@]1(Cc2ccccc2)N=C(c2ccc(OCCCO)cc2)O[C@@H]1c1ccccc1	-0.126	50.9
CCc1ccc2nc(Nc3nc4ccccc4c(=O)[nH]3)nc(C)c2c1	.	132.1*
Cc1noc(C)c1S(=O)(=O)Nc1cccc2c1O[C@H](CN(C)Cc1ccc(-c3ccccc3)cc1)[C@H](C)CN([C@@H](C)CO)C2=O	0.144	121.7*
Cc1[nH]n(-c2ccccc2)c(=O)c1/C=C1\C=NN=C1c1ccccc1	-0.488	105.9*
COc1cccc(S(=O)(=O)N(C)C[C@@H]2Oc3ncc(C#Cc4ccc(OC)c(OC)c4)cc3C(=O)N([C@H](C)CO)C[C@@H]2C)c1	-0.288	47.3
COC(=O)C(CC#Cc1ccc2c(c1)[C@]1(C(=O)N2)[C@H](c2ccccc2OCCO)N2[C@H](c3ccccc3)[C@H](c3ccccc3)OC(=O)[C@H]2[C@@H]1C(=O)N1CCN(c2ncccn2)CC1)C(=O)OC	-0.153	99.0*
CCc1ccc(N(CC)C(=O)c2cn(CC)c(=O)c3cc(OC)c(OC)cc23)cc1	.	-6.5
SMILES	YB-1 expression	ROS inducer
CC(C)(C)c1ccc(-c2nnc(-c3ccccc3NC(=O)/C=C\C(=O)O)o2)cc1	.	80.1*
Cc1cc(C)c2nc(NC3=NC(c4ccccc4)CC(=O)N3)nc(C)c2c1 (stereo unspecified)	.	114.5*
COc1ccc(-c2cnc3c(c2)C(=O)N([C@H](C)CO)C[C@H](C)[C@H](CN(C)C(=O)Nc2ccc4c(c2)OCO4)O3)cc1	0.0373	33.0
CS/C(NC1CCCCC1)=C(/C#N)S(=O)(=O)c1ccc(Cl)cc1	-0.00514	44.7
C[C@@H]1CCCCO[C@@H](CN(C)C(=O)Nc2cccc3ccccc23)[C@@H](C)CN([C@H](C)CO)C(=O)c2cc(NC(=O)C3CCCCC3)ccc2O1	-0.0324	133.5*
Cc1ccccc1-c1nc(SCC(=O)Nc2ccc(Br)c(Cl)c2)n[nH]1	.	7.9
O=C1CCCc2c1cc(C(=O)Nc1ccccc1)c(=O)n2-c1ccccc1	.	-7.4
N#CCC(c1ccccc1)C(C#N)c1ccc(Br)cc1 (stereo unspecified)	.	-7.0
COc1cccc(Nc2nc(C3(C)CC4(CC(C)OC4=O)C(=O)O3)cs2)c1 (stereo unspecified)	.	91.6*
O=C1Nc2ccc(Br)cc2/C1=C/c1cc2c([nH]1)CCCC2	-0.131	43.3
C[C@@H]1CN([C@H](C)CO)C(=O)Cc2cc(NC(=O)CCCCCC(=O)Nc3ccccc3N)ccc2O[C@@H]1CN(C)Cc1ccc(Cl)c(Cl)c1	0.248	83.7*
NC(=O)c1ccccc1NC(=O)Cc1ccccc1	.	-7.0
CCn1c(C)nc2cc(S(=O)(=O)N3CCOCC3)ccc21	.	-9.9
